This is a sample that favours compounds with a hit; in the whole collection about 19% have one here.
TDP1 cell noCPT: qHTS for Inhibitors of human tyrosyl-DNA phosphodiesterase 1 (TDP1): qHTS in cells in absence of CPT. DT40 Tdp1-/- hTDP1 cells, no CPT, ATP luminescence, 48 h. Potency, µM (highest dose often 46.2 µM), usual class: inhibitors. 420,000 compounds, 15% hits. AID 686978, 2013; further: nearly all actives have a fitted effect of over 55% in size
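No-CPT arm: Tdp1-/-;hTDP1 DT40 cells (400/well) plus compounds, incubated ≥48 hr at 37 °C. Readout CellTiter-Glo luminescence.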
DT40 TDP1 CPT: DT40-hTDP1 cell growth loss with CPT. Potency, µM (highest dose often 46.2 µM), usual class: inhibitors. 420,000 compounds, 12% hits. chicken DT40 Tdp1-/-;hTDP1 cells + 20 nM CPT, ATP luminescence, 48 h. AID 686979; further: nearly all actives have a fitted effect of over 55% in size
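Chicken DT40 Tdp1-/- cells complemented with human TDP1, 400 cells/well, exposed to compounds plus 20 nM camptothecin for at least 48 h at 37 C; viability read as ATP content by CellTiter-Glo luminescence.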
HT1080NT lethal: kills 2HG-producing HT-1080-NT fibrosarcoma cells | HT-1080-NT fibrosarcoma viability, CellTiter-Glo ATP luminescence, 48 h | Potency, µM (series often up to 46.1 µM), actives largely listed as cytotoxic | 360,000 compounds, 1.6% hits;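 further: NT is the 2HG producing partner of a matched IDH1 knockdown line; nearly all actives have a fitted effect of over 55% in size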
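Compounds were tested in concentration-response format on HT-1080-NT cells for 48 hours at 37 degrees C. Cell viability came from CellTiter-Glo luminescence; curves were classified by r2, response magnitude and activity.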
IL-1B inflam inh: inhibitors of inflammasome signaling (IL-1 beta secretion); THP-1 LPS/ATP IL-1B secretion, AlphaLISA, 16 h; hits give low values; 360,000 compounds, 4.7% hits; activity change, % at 57.5 µM; in the data active means activity change below about -50%; inconclusive means mostly about -30% to -49%
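Secreted IL-1B measured by AlphaLISA bead assay after 16 h compound exposure of THP-1 cells; compounds (final up to 57.5 uM) added 1 h before LPS (250 ng/mL) and ATP (1.25 mM) stimulation; lower signal means less secretion.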
ELG1 repair inh: ELG1-dependent DNA repair inhibition. HEK293T ELG1-luciferase reporter, luminescence, 16 h; DNA damage induced by 5-fluorouridine. Potency, µM (top dose mostly 46.1 µM), usual class: inhibitors. 330,000 compounds, 2.3% hits; further: nearly all actives have a fitted effect of over 55% in size
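HEK293T cells expressing luciferase-tagged ELG1 (2,000/well) received 5-Fluorouridine plus compound or DMSO for 16 hr at 37 °C. Luciferase was read by ONE-Glo luminescence after 30 min at room temperature.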
HT1080 IDH1KD tx: kills HT-1080 cells with IDH1 knockdown. 360,000 compounds, 2% hits. Potency, µM (doses to about 46.1 µM), usual class: cytotoxic. HT-1080 IDH1 knockdown viability, ATP luminescence, 48 h
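% activity derives from luminescence (CellTiter-Glo), normalised to DMSO and no-cell wells. HT-1080-IDH1KD cells, 750/well, had 48 h compound exposure at 37 °C.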
Each line names hits and unclear results; the compound was inactive in the other large screens. Unless noted, the call rests on the fitted dose curve; in most records, active means well fitted curve in the direction sought with a large enough effect; inconclusive means small, poorly fitted or top-dose-only effect, or another doubt; inactive means no such curve, though single readings can be large; an effect the other way counts as inactive or inconclusive.

CC(C)(C)CC(=O)Nc1ccc(-c2nnc3n2CCCCC3)cc1	none
COc1ccc(C2=NS(=O)(=O)N(C)C(C(=O)NC3CCCCC3)=C2)cc1	TDP1 cell noCPT 6.5µM
CCOc1ccc(-c2csc(NC(=O)c3ccc(S(=O)(=O)N4CCc5ccccc5C4)cc3)n2)cc1	none
COc1ccc(N(C(=O)c2cnccn2)C(C(=O)NC2CCCCC2)c2ccc(Cl)cc2)cc1 (stereo not given)	none (no result: ELG1 repair inh)
COC(=O)c1ccccc1NC(=O)CSc1nc2ccccc2nc1Cc1ccccc1OC	none (no result: HT1080NT lethal, IL-1B inflam inh, ELG1 repair inh, HT1080 IDH1KD tx)
COc1ccc(-c2coc3c2c(C)cc2oc(=O)c(CC(=O)O)c(C)c23)cc1	none (no result: HT1080NT lethal, IL-1B inflam inh, ELG1 repair inh, HT1080 IDH1KD tx)
CCOc1cccc(/C=C/c2ccc3cccc(O)c3n2)c1O	TDP1 cell noCPT 20.6µM, DT40 TDP1 CPT 14.6µM, IL-1B inflam inh -97.2, ELG1 repair inh inconclusive, HT1080 IDH1KD tx inconclusive
N#Cc1ccc(C23CC4(C2)[C@H](CN(P(=O)(c2ccccc2)c2ccccc2)[C@@H]4c2ccccc2)C3c2ccc(Cl)nc2)cc1 (stereo not given in full)	TDP1 cell noCPT inconclusive, DT40 TDP1 CPT 23µM, HT1080NT lethal inconclusive, IL-1B inflam inh inconclusive, ELG1 repair inh inconclusive
Cc1nn(-c2ccccc2)c(Cl)c1/C=C1\C(=O)N(C)C(=S)N1C	TDP1 cell noCPT 15µM, DT40 TDP1 CPT inconclusive, ELG1 repair inh inconclusive
Cc1nsc2nc3c(F)c(F)c(F)c(F)c3cc12	TDP1 cell noCPT inconclusive, DT40 TDP1 CPT inconclusive, IL-1B inflam inh -96.7, HT1080 IDH1KD tx inconclusive
O=[N+]([O-])c1cc(-n2cnnn2)ccc1N1CCC(Cc2ccccc2)CC1	TDP1 cell noCPT 9.2µM, DT40 TDP1 CPT 23µM, ELG1 repair inh inconclusive
CCc1nc2ccc(C(=O)NCc3ccc(OC)cc3)cn2c1N(CCC(C)C)CCN(C)C	TDP1 cell noCPT 16µM, DT40 TDP1 CPT inconclusive, HT1080NT lethal inconclusive, HT1080 IDH1KD tx inconclusive (no result: ELG1 repair inh)
CCN(CC)C(=O)[C@H]1CC(CC(=O)NCCCN(C)C)C(=O)N2CCc3c([nH]c4ccccc34)[C@]12C (stereo not given in full)	none
Cc1cc(C(=O)Nc2cccc(-c3ccc(N4CCOCC4)nn3)c2)ccc1[N+](=O)[O-]	TDP1 cell noCPT 26µM, DT40 TDP1 CPT inconclusive, ELG1 repair inh inconclusive
O=C(CCl)N(c1ccccc1)C1CCS(=O)(=O)C1 (stereo not given)	TDP1 cell noCPT 8.2µM, DT40 TDP1 CPT 8.2µM, HT1080NT lethal inconclusive, IL-1B inflam inh -89, ELG1 repair inh inconclusive, HT1080 IDH1KD tx 18µM
O=C(NNS(=O)(=O)c1ccc(Cl)cc1)c1cnn(-c2ccccc2)c1-n1cccc1	TDP1 cell noCPT 2.1µM, DT40 TDP1 CPT 1.5µM
O=c1c2ccccc2nc(-c2ccco2)n1Cc1ccccc1	TDP1 cell noCPT inconclusive, DT40 TDP1 CPT inconclusive (no result: ELG1 repair inh)
CCOC(=O)C(=O)Nc1nc(-c2ccc3c(c2)CCN3C(=O)C2CC2)c(C)s1	ELG1 repair inh inconclusive
CCN(C(=S)Nc1cccc2ccccc12)c1ccccc1	TDP1 cell noCPT 10µM, DT40 TDP1 CPT inconclusive (no result: ELG1 repair inh)
COc1ccc(Cc2c(C3CCCCC3)nc3c(C)cc(Br)cn23)c(C)c1	TDP1 cell noCPT 2.6µM, DT40 TDP1 CPT 2.6µM, HT1080NT lethal inconclusive, HT1080 IDH1KD tx inconclusive (no result: ELG1 repair inh)
Cc1cc(C)cc(NC(=S)Nc2cccc3cnccc23)c1	TDP1 cell noCPT inconclusive, ELG1 repair inh inconclusive
CCOc1ccc(-n2c(SCC(=O)NCc3ccco3)nnc2-c2c[nH]c3ccccc23)cc1	TDP1 cell noCPT 13µM, DT40 TDP1 CPT inconclusive, ELG1 repair inh inconclusive
CCOC(=O)c1sc2nc(-c3cccnc3)ccc2c1N	ELG1 repair inh inconclusive
CS(=O)(=O)N1CCc2cc(-c3csc(NCC4CCCO4)n3)ccc21 (stereo not given)	IL-1B inflam inh -68

Screening data (PubChem)
